About 2,000 (36%) of roughly 5,500 compounds were called active. Roughly 18% stayed inconclusive and do not appear here. The list shows a part of the results. Unmarked numbers belong to inactive results. Rule as the data show it: active = normalized growth mostly below about 0.91 (no sharp cut-off); inconclusive = no clear call, values can overlap the other calls; inactive = mostly above about 0.92.
Experiment: chemical genetic growth profiling, strain panel (AID 1159580);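 also: tested at 20 µM; growth read once vehicle control cultures reached saturation at 30 °C; 1 = growth at the plate median or of vehicle wells; lower values mean less growth of the strain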
Details: growth OD

## O=C1C(Cl)=C(Cl)C(=O)C(Cl)=C1Cl
S. cerevisiae deletion strains, locus YKL009W, strain mrt4, active compounds read low
  normalized growth: 1.17 [resistant] (active)
S. cerevisiae deletion strains, locus YKL068W, active compounds read low
  normalized growth: 0.12 (active)
S. cerevisiae deletion strains, locus YKL085W, strain MDH1 (second series), active compounds read low
  normalized growth: 0.0519 (active)
S. cerevisiae deletion strains, locus YKL085W, strain MDH1, active compounds read low
  normalized growth: 0.0519 (active)
S. cerevisiae deletion strains, locus YKL160W, strain elf1, active compounds read low
  normalized growth: 0.901 (active)
S. cerevisiae deletion strains, locus YKL190W, strain CNB1, active compounds read low
  normalized growth: 0.629 (active)
S. cerevisiae deletion strains, locus YKR001C, strain vps1, active compounds read low
  normalized growth: 0.094 (active)
S. cerevisiae deletion strains, locus YKR026C, strain gcn3, active compounds read low
  normalized growth: 0.987
S. cerevisiae deletion strains, locus YKR091W, strain srl3, active compounds read low
  normalized growth: 0.99
S. cerevisiae deletion strains, locus YLL001W, strain dnm1, active compounds read low
  normalized growth: 0.958
S. cerevisiae deletion strains, locus YLL026W, active compounds read low
  normalized growth: 0.98
S. cerevisiae deletion strains, locus YLL041C, strain sdh2, active compounds read low
  normalized growth: 0.988
S. cerevisiae deletion strains, locus YLR027C, strain aat2, active compounds read low
  normalized growth: 0.899 (active)
S. cerevisiae deletion strains, locus YLR039C, strain RIC1, active compounds read low
  normalized growth: 0.275 (active)
S. cerevisiae deletion strains, locus YLR058C, strain SHM2, active compounds read low
  normalized growth: 0.966
S. cerevisiae deletion strains, locus YLR102C, strain apc9, active compounds read low
  normalized growth: 0.254 (active)
S. cerevisiae deletion strains, locus YLR113W, strain HOG1, active compounds read low
  normalized growth: 0.145 (active)
S. cerevisiae deletion strains, locus YLR221C, strain rsa3, active compounds read low
  normalized growth: 0.855 (active)
S. cerevisiae deletion strains, locus YLR258W, strain gsy2, active compounds read low
  normalized growth: 0.978
S. cerevisiae deletion strains, locus YLR262C, strain YPT6 (second series), active compounds read low
  normalized growth: 0.703 (active)
S. cerevisiae deletion strains, locus YLR262C, strain YPT6, active compounds read low
  normalized growth: 0.168 (active)
S. cerevisiae deletion strains, locus YLR268W, strain sec22, active compounds read low
  normalized growth: 0.256 (active)
S. cerevisiae deletion strains, locus YLR320W, strain mms22, active compounds read low
  normalized growth: 0.92
S. cerevisiae deletion strains, locus YLR330W, strain CHS5, active compounds read low
  normalized growth: 0.129 (active)
S. cerevisiae deletion strains, locus YLR342W, strain FKS1 (second series), active compounds read low
  normalized growth: 0.243 (active)
S. cerevisiae deletion strains, locus YLR342W, strain FKS1, active compounds read low
  normalized growth: 0.935
S. cerevisiae deletion strains, locus YLR357W, strain rsc2, active compounds read low
  normalized growth: 0.86
S. cerevisiae deletion strains, locus YLR370C, strain arc18, active compounds read low
  normalized growth: 0.919
S. cerevisiae deletion strains, locus YLR371W, strain rom2, active compounds read low
  normalized growth: 0.151 (active)
S. cerevisiae deletion strains, locus YLR384C, strain iki3, active compounds read low
  normalized growth: 0.966
S. cerevisiae deletion strains, locus YLR418C, strain cdc73, active compounds read low
  normalized growth: 0.292 (active)
S. cerevisiae deletion strains, locus YML016C, strain PPZ1, active compounds read low
  normalized growth: 0.776 (active)
S. cerevisiae deletion strains, locus YML032C, strain rad52, active compounds read low
  normalized growth: 0.912
S. cerevisiae deletion strains, locus YML120C, strain ndi1, active compounds read low
  normalized growth: 0.9 (active)
S. cerevisiae deletion strains, locus YML124C, strain tub3, active compounds read low
  normalized growth: 0.708 (active)
S. cerevisiae deletion strains, locus YMR058W, strain fet3, active compounds read low
  normalized growth: 0.909
S. cerevisiae deletion strains, locus YMR078C, strain ctf18, active compounds read low
  normalized growth: 0.551 (active)
S. cerevisiae deletion strains, locus YMR125W, strain sto1, active compounds read low
  normalized growth: 0.792 (active)
S. cerevisiae deletion strains, locus YMR129W, active compounds read low
  normalized growth: 0.957
S. cerevisiae deletion strains, locus YMR205C, strain PFK2, active compounds read low
  normalized growth: 0.932
S. cerevisiae deletion strains, locus YMR223W, strain ubp8, active compounds read low
  normalized growth: 0.182 (active)
S. cerevisiae deletion strains, locus YMR231W, strain pep5, active compounds read low
  normalized growth: 0.971
S. cerevisiae deletion strains, locus YMR263W, strain SAP30, active compounds read low
  normalized growth: 0.794 (active)
S. cerevisiae deletion strains, locus YMR307W, strain GAS1, active compounds read low
  normalized growth: 0.112 (active)
S. cerevisiae deletion strains, locus YNL067W, strain RPL9B, active compounds read low
  normalized growth: 0.63 (active)
S. cerevisiae deletion strains, locus YNL071W, strain lat1, active compounds read low
  normalized growth: 0.824 (active)
S. cerevisiae deletion strains, locus YNL128W, strain TEP1, active compounds read low
  normalized growth: 0.341 (active)
S. cerevisiae deletion strains, locus YNL153C, strain GIM3, active compounds read low
  normalized growth: 0.814 (active)
S. cerevisiae deletion strains, locus YNL183C, strain NPR1, active compounds read low
  normalized growth: 0.0843 (active)
S. cerevisiae deletion strains, locus YNL209W, strain ssb2, active compounds read low
  normalized growth: 0.888 (active)
S. cerevisiae deletion strains, locus YNL233W, strain BNI4, active compounds read low
  normalized growth: 0.17 (active)
S. cerevisiae deletion strains, locus YNL248C, strain rpa49, active compounds read low
  normalized growth: 0.884 (active)
S. cerevisiae deletion strains, locus YNL250W, strain rad50, active compounds read low
  normalized growth: 0.0728 (active)
S. cerevisiae deletion strains, locus YNL271C, strain bni1, active compounds read low
  normalized growth: 0.0654 (active)
S. cerevisiae deletion strains, locus YNL298W, strain CLA4, active compounds read low
  normalized growth: 0.0642 (active)
S. cerevisiae deletion strains, locus YNL307C, strain MCK1, active compounds read low
  normalized growth: 0.206 (active)
S. cerevisiae deletion strains, locus YNL322C, strain KRE1 (second series), active compounds read low
  normalized growth: 0.924
S. cerevisiae deletion strains, locus YNL322C, strain KRE1, active compounds read low
  normalized growth: 0.849 (active)
S. cerevisiae deletion strains, locus YNR049C, strain mso1, active compounds read low
  normalized growth: 0.989
S. cerevisiae deletion strains, locus YNR052C, strain pop2, active compounds read low
  normalized growth: 0.911 (active)
S. cerevisiae deletion strains, locus YOL006C, strain TOP1, active compounds read low
  normalized growth: 0.357 (active)
S. cerevisiae deletion strains, locus YOL012C, strain htz1
  normalized growth: 0.457
S. cerevisiae deletion strains, locus YOL147C, strain pex11, active compounds read low
  normalized growth: 0.986
S. cerevisiae deletion strains, locus YOR001W, strain rrp6, active compounds read low
  normalized growth: 0.915
S. cerevisiae deletion strains, locus YOR061W, strain CKA2, active compounds read low
  normalized growth: 0.617 (active)
S. cerevisiae deletion strains, locus YOR069W, strain VPS5, active compounds read low
  normalized growth: 0.577 (active)
S. cerevisiae deletion strains, locus YOR070C, strain gyp1, active compounds read low
  normalized growth: 0.917 (active)
S. cerevisiae deletion strains, locus YOR080W, strain dia2, active compounds read low
  normalized growth: 0.98
S. cerevisiae deletion strains, locus YOR083W, strain WHI5, active compounds read low
  normalized growth: 0.871 (active)
S. cerevisiae deletion strains, locus YOR106W, strain vam3, active compounds read low
  normalized growth: 0.856 (active)
S. cerevisiae deletion strains, locus YOR136W, strain idh2, active compounds read low
  normalized growth: 0.307 (active)
S. cerevisiae deletion strains, locus YOR144C, strain elg1, active compounds read low
  normalized growth: 0.985
S. cerevisiae deletion strains, locus YOR184W, strain ser1, active compounds read low
  normalized growth: 0.195 (active)
S. cerevisiae deletion strains, locus YOR231W, strain MKK1, active compounds read low
  normalized growth: 0.124 (active)
S. cerevisiae deletion strains, locus YOR265W, strain rbl2, active compounds read low
  normalized growth: 0.959
S. cerevisiae deletion strains, locus YOR270C, strain vph1, active compounds read low
  normalized growth: 0.977
S. cerevisiae deletion strains, locus YOR290C, strain snf2, active compounds read low
  normalized growth: 0.941
S. cerevisiae deletion strains, locus YOR316C, strain cot1, active compounds read low
  normalized growth: 0.677 (active)
S. cerevisiae deletion strains, locus YPL051W, strain arl3, active compounds read low
  normalized growth: 0.841 (active)
S. cerevisiae deletion strains, locus YPL055C, strain LGE1, active compounds read low
  normalized growth: 0.408 (active)
S. cerevisiae deletion strains, locus YPL078C, strain atp4, active compounds read low
  normalized growth: 0.964
S. cerevisiae deletion strains, locus YPL106C, strain sse1, active compounds read low
  normalized growth: 0.838 (active)
S. cerevisiae deletion strains, locus YPL240C, strain hsp82, active compounds read low
  normalized growth: 0.979
S. cerevisiae deletion strains, locus YPL241C, strain CIN2, active compounds read low
  normalized growth: 0.995
S. cerevisiae deletion strains, locus YPL256C, strain CLN2, active compounds read low
  normalized growth: 0.132 (active)
S. cerevisiae deletion strains, locus YPR119W, strain clb2, active compounds read low
  normalized growth: 0.444 (active)
S. cerevisiae deletion strains, locus YPR141C, strain kar3, active compounds read low
  normalized growth: 0.11 (active)
S. cerevisiae deletion strains, locus YPR163C, strain tif3, active compounds read low
  normalized growth: 0.321 (active)
S. cerevisiae deletion strains, locus YPR167C, strain met16, active compounds read low
  normalized growth: 0.176 (active)
S. cerevisiae deletion strains, strain wtn01, active compounds read low
  normalized growth: 0.32 (active)
S. cerevisiae strains, strain wild type, active compounds read low
  normalized growth: 0.423 (active)

From PubChem BioAssay AID1159580 (chemical genetic matrix, 2015)
